In PubChem BioAssay AID485364 (National Center for Advancing Translational Sciences (NCATS), 2010):
Out of some 360,000 compounds screened, about 11,000 (3.1%) were called active. Roughly 4% stayed inconclusive and do not appear here. Calls come from the whole dose curve; as a rule, active = well fitted inhibition curve with a large enough effect; inconclusive = small, poorly fitted or top-dose-only effect; inactive = no such curve, though single readings can be large or run the other way. The entries come from a sample that favours actives as a whole.

Target: Schistosoma mansoni thioredoxin glutathione reductase (TGR) (UniProt Q962Y6)
Assay: qHTS Assay for the Inhibitors of Schistosoma Mansoni Peroxiredoxins; note: nearly all actives have a fitted effect of over 60% in size
Details: purified TGR, DTNB reduction, TNB absorbance 405 nm; series mostly up to 114 µM; activity change, negative = inhibition: at the top concentration
From the text: Schistosomiasis is a major neglected tropical disease that currently affects over 200 million. It is caused by different species of flatworms, such as Schistosoma mansoni. Over the last century, drugs to treat the disease have evolved from potassium antimonyl tartrate, artemisinin, oxamniquine, to praziquantel, with praziquantel remaining the universally-used single drug of choice over the past three decades. However, transmission rates have changed little with praziquantel, and there is evidence for the development of drug resistant parasites. Because there is currently no suitable alternative therapy available, there is an urgent need to identify new targets and drugs for schistosomiasis treatment. Thioredoxin glutathione reductase (TGR), one uniquely positioned S. mansoni enzyme, has been identified as a major component of the worms' distinct and compressed antioxidant "firewall". TGR is a multifunctional enzyme that catalyzes the interconversion between reduced and oxidized forms of both glutathione (GSH) and thioredoxins, thus making it an attractive new antiparasitic target. Recently, a quantitative high-throughput screen of the NIH Molecular Libraries Small Molecule Repository (MLSMR, ~71K at the time of the screen in 2007) was performed using an assay that targeted both TGR and peroxiredoxin2 (Prx2, an H2O2-reducing enzymatic component of the S. mansoni redox "firewall") by following the decrease of NADPH fluorescence. […] Additional mechanistic link between exogenous NO donation and parasitic injury for the oxadiazole-2-oxide class of compounds was also expanded and better defined. Although the screen addressed both TGR and Prx2, the assay required post-screen target deconvolution for further characterization of the actives. In addition, the fluorescence assay was also subject to fluorescence interference from compound library members. We have developed a 1536-well-based kinetic HTS assay to address TGR alone. The assay followed the reduction of 5, 5'-dithiobis (2-nitrobenzoic acid) (DTNB) (Ellman's reagent) by NADPH and measured the increase in absorbance at 412 nm of the reaction product, TNB. […] This assay format can be used to screen the current MLSMR collection (with >300K compounds available) to find novel TGR inhibitors. Furoxan is a good choice to serve as a positive control in the primary HTS assay.
Three microliters of reagents (100 uM NADPH and 20 nM TGR or 100 uM NADPH as no-enzyme control) were dispensed into 1,536-well black clear-bottomed plates. Compounds (23 nL) were transferred via Kalypsys pin tool equipped with 1536-pin array (10 nL slotted pins, V&P Scientific, San Diego, CA). The plates were then be incubated for 15 min at room temperature, and 1 uL aliquot of 500 uM NADPH were added, immediately followed by a 1 uL aliquot of 15 mM DTNB to start the reaction. The plate was transferred to a ViewLux high-throughput CCD imager (Perkin-Elmer, Wellesley, MA) where kinetic measurements of the TNB absorbance were acquired using a 405 excitation filter. Throughout the screen, reagent bottles and all liquid lines were made light-tight to minimize reagent degradation. All screening operations were performed on a fully integrated robotic system (Kalypsys, San Diego, CA) containing one RX-130 and two RX-90 anthropomorphic robotic arms (Staubli, Duncan, SC). Library plates were screened starting from the lowest and proceeding to the highest concentration, and a "double-dipping" step of the highest concentration was required to access higher concentrations of compounds. Vehicle-only plates, with DMSO being pin-transferred to the entire column 5-48 compound area, were inserted uniformly at the beginning and the end of each library in order to monitor for and record any shifts in the background, which can be affected by reagent dispensers or loss in enzyme activity overtime. […]
% is set by controls: 0 for no effect and ±100 for the full control effect; potency is the fitted concentration of half-maximal effect.

| Structure (SMILES) | activity change, negative = inhibition | Potency |
| --- | --- | --- |
| CNc1nnc(-c2ccco2)s1 | 0.0938% (inactive) | – |
| Cc1cc2cc(CNC(=O)c3cccs3)ccc2[nH]1 | – | 31.6 µM (active) |
| CCn1c2ccc(F)cc2c2nnc(SCCN3CCOCC3)nc21 | 0% (inactive) | – |
| O=C(CCl)N(Cc1cccc([N+](=O)[O-])c1)c1cccc(Cl)c1 | – | 2.51 µM (active) |
| COC(=O)c1ccccc1NC(=O)c1cncc(Br)c1 | -12.6% (inactive) | – |
| O=C(Nc1ccccc1Cl)N1CCC(CN2CCCCC2)CC1 | 2.55% (inactive) | – |
| COc1ccccc1OCC(=O)Nc1nnc2n1CCS2 | 5.09% (inactive) | – |
| CC1=C(C(=O)OCc2ccc(C)cc2)C(c2c(Cl)cccc2Cl)CC(=O)N1 (stereo not given) | -1.29% (inactive) | – |
| CCS(=O)(=O)Nc1ccc(C2=NN(C(C)=O)C(c3cccs3)C2)cc1 (stereo not given) | 4.07% (inactive) | – |
| Cc1ccc(Cn2c(CCCNC(=O)C3CCCCC3)nc3ccccc32)cc1 | -13.8% (inactive) | – |
| c1ccc(CSc2nnc(-c3ccco3)c(-c3ccco3)n2)cc1 | – | 2.82 µM (active) |
| CCOC(=O)c1cc(C)nc(S(C)(=O)=O)c1C#N | – | 35.5 µM (active) |
| O=C(Nc1ncc2c(n1)-c1ccccc1OC2)c1ccc(Cl)cc1 | -18.3% (inactive) | – |
| COc1ccc(N/C=C(\C2OC(=O)c3ccccc32)[N+](=O)[O-])cc1 (stereo not given) | -2.72% (inactive) | – |
| COc1ccc(NC(=O)CN(C)C(=O)c2cc(-c3ccc(C)o3)nc3ccccc23)cc1 | – | 28.2 µM (active) |
| CCc1ccccc1N1C(=O)CN(S(=O)(=O)CC)CC1(C)C(=O)NC1CCCCC1 (stereo not given) | -8.36% (inactive) | – |
| Cn1nnnc1SCCCNCc1ccc(Cl)cc1 | -2.62% (inactive) | – |
| CCOC(=O)Nc1sc(C(=O)N(C)C)c(C)c1C(=O)OCC | -17% (inactive) | – |
| O=C(CCS(=O)(=O)c1cc(Br)cc2c1N(C(=O)C1CC1)CC2)Nc1ccc(C(F)(F)F)cc1 | -5.59% (inactive) | – |
| C=C(C)C(=O)O[C@H]1C/C(C)=C\C(=O)/C=C(\C)[C@H](O)[C@@H]2OC(=O)C(=C)[C@@H]21 | – | 3.55 µM (active) |
| COc1ccc(-c2onc(C)c2C)cc1S(=O)(=O)NCC1CCN(Cc2cccc(F)c2)CC1 | 5.14% (inactive) | – |
| Cc1ccc(N2C(=O)CC(Sc3ncn[nH]3)C2=O)cc1 (stereo not given) | – | 0.447 µM (active) |
| CC(C)N(C(=O)CN1CCN(S(=O)(=O)c2ccc(Br)s2)CC1)C(C)C | 3.3% (inactive) | – |
| Cn1c(=O)c(=O)n(C)c2cc(NC(=O)c3ccccc3Br)ccc21 | 0.681% (inactive) | – |
| Cc1nc2ccccc2c(-c2ccccc2)c1C(=O)c1ccccc1 | -13.7% (inactive) | – |

| Structure (SMILES) | activity change, negative = inhibition | Potency |
| --- | --- | --- |
| CCN1C(=O)[C@H]2[C@@H](c3ccc(-c4ccc(F)cc4)cc3)N[C@@](Cc3ccccc3)(C(=O)OC)[C@H]2C1=O | -34.4% (inactive) | – |
| O=C1NC(=O)N(Cc2ccco2)C(=O)/C1=C\c1cccn1CCOc1ccccc1 | – | 11.2 µM (active) |
| CCOC(=O)C(=Cc1ccccc1OC)C(=O)OCC | – | 28.2 µM (active) |
| Cc1ccc(CNC(=O)CCC(=O)N2Cc3ccccc3Oc3ncccc32)cc1 | -1.02% (inactive) | – |
| COCC(C)NS(=O)(=O)c1ccc(N2CCCCS2(=O)=O)cc1 (stereo not given) | 0.108% (inactive) | – |
| CC(=O)Nc1ccc(S(=O)(=O)N2CCN(c3ccccc3)CC2)cc1 | 14.6% (inactive) | – |
| CCN(C(=O)Cn1c(=O)nc(-c2ccccc2)c2cc(Cl)ccc21)c1cccc(C)c1 | 3.12% (inactive) | – |
| COc1ccc(NC(=O)Cn2c(=O)n(CCC(C)C)c(=O)c3cccnc32)cc1Cl | 4.25% (inactive) | – |
| Cc1ccc(C(=O)N/C(=C/C=C/c2ccccc2)C(=O)NCc2ccco2)cc1 | 0.675% (inactive) | – |
| CCN(c1ccc(Cl)cc1)S(=O)(=O)c1nnc(NC(=O)c2ccco2)s1 | 6.5% (inactive) | – |
| CCOC(=O)c1c(NC(=O)c2ccc(S(=O)(=O)N3CCCC(C)C3)cc2)sc2c1CCN(C(C)C)C2 (stereo not given) | -4.43% (inactive) | – |
| CCOC(=O)C1CCN(c2csc3ccc(C)cc3c2=O)CC1 | -5.6% (inactive) | – |
| O=C(Cn1cc(SCc2cccc(Cl)c2)c2ccccc21)N1CCCCC1 | 8.64% (inactive) | – |
| CCC1Oc2ccc(Cl)cc2N(CC(=O)O)C1=O (stereo not given) | 0.128% (inactive) | – |
| COc1cc(C)cc(CN2CCC(Cc3ccccc3)CC2)c1O | -35% (inactive) | – |
| COc1ccc(Cn2c(C(=O)O)c(CNCc3cccc(OC)c3)c3ccc(C)cc32)cc1 | 3.42% (inactive) | – |
| CCc1cccc(NC(=O)c2cnc(N3CCOCC3)c3ccccc23)c1 | -4.16% (inactive) | – |
| CCN(CC)CCNC(=O)CN1N=C(c2ccc(OC)cc2)CCC1=O | 0.497% (inactive) | – |
| CCCCN(CC)C(=O)c1ccc2c(c1)OCO2 | 24.1% (inactive) | – |
| Cc1ccc(C)c(NC(=O)Cn2ccn(-c3ccc(F)cc3)c(=O)c2=O)c1 | 5.65% (inactive) | – |
| COc1ccc(CNC(=O)CC2Oc3ccc(C)cc3NC2=O)cc1 (stereo not given) | 11% (inactive) | – |
| COc1cc(C(=S)N2CCOCC2)ccc1O | 6.25% (inactive) | – |
| CCNC(=S)N1CCN(CCN=CC2=C(O)CC(C)(C)CC2=O)CC1 | -20.2% (inactive) | – |
| Cc1oc(-c2ccccc2Cl)[n+]([O-])c1C | – | 31.6 µM (active) |
| COc1cccc(-n2c(SCC(=O)c3c[nH]c4ccccc34)nc3ccccc3c2=O)c1 | 1.41% (inactive) | – |
